# IL-1B inflam inh – qHTS for Inhibitors of Inflammasome Signaling: IL-1-beta AlphaLISA Primary Screen; THP-1 LPS/ATP IL-1B secretion, AlphaLISA, 16 h; hits give low values; 360,000 compounds, 4.7% hits; activity change, % at 57.5 µM; AID 743279, 2014; in the data active = activity change below about -50%; inconclusive = mostly about -30% to -49%
#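 THP-1 cells pretreated 1 hr with compounds (up to 57.5 uM final), then stimulated with LPS (250 ng/mL final) plus ATP (1.25 mM final); secreted IL-1B measured by AlphaLISA after 16 hr, decreased signal indicating inhibition.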
# HT1080NT lethal – qHTS for induction of synthetic lethality in tumor cells producing 2HG: qHTS for the HT-1080-NT fibrosarcoma cell line; Potency, µM (series often up to 46.1 µM), without a hit: at the top dose activity, negative = less viability, hits mostly cytotoxic; AID 686970, 2013; 360,000 compounds, 1.6% hits; HT-1080-NT fibrosarcoma viability, CellTiter-Glo ATP luminescence, 48 h;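 note: NT is the 2HG producing partner of a matched IDH1 knockdown line; potency is the fitted concentration of half-maximal effect; 0% = DMSO-treated cells and -100% = media-only wells without cells; nearly all actives have a fitted effect of over 55% in size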
#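 Read-out is CellTiter-Glo luminescence after 10 minutes at room temperature, following 48 hours' compound treatment of HT-1080-NT cells (750 cells/well, RPMI, 5% FBS, 37 degrees C).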
# TDP1 cell CPT – qHTS for Inhibitors of human tyrosyl-DNA phosphodiesterase 1 (TDP1): qHTS in cells in presence of CPT; AID 686979, 2013; Potency, µM (titrated, usually from 46.2 µM), without a hit: at the highest dose activity change, negative = growth inhibition, actives largely listed as inhibitors; 420,000 compounds, 12% hits; chicken DT40 Tdp1-/-;hTDP1 cells + 20 nM CPT, ATP luminescence, 48 h; note: potency is the fitted concentration of half-maximal effect; nearly all actives have a fitted effect of over 55% in size
#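 Cell growth measured by CellTiter-Glo luminescence after a minimum 48 h, 37 C compound exposure with 20 nM CPT in Tdp1-knockout DT40 cells stably expressing hTDP1, seeded 400/well; qHTS titration format.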
# TDP1 cell noCPT – qHTS for Inhibitors of human tyrosyl-DNA phosphodiesterase 1 (TDP1): qHTS in cells in absence of CPT; DT40 Tdp1-/- hTDP1 cells, no CPT, ATP luminescence, 48 h; Potency, µM (series often up to 46.2 µM), inactives show top-dose activity change, negative = growth inhibition, most hits filed as inhibitors; 420,000 compounds, 15% hits; AID 686978, 2013; note: potency is the fitted concentration of half-maximal effect; nearly all actives have a fitted effect of over 55% in size
#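 Chicken DT40 Tdp1-/- cells stably complemented with human TDP1 were seeded at 400 cells/well with DMSO in place of 20 nM camptothecin. After compound pinning, cells grew at least 48 hr at 37 °C; viability read by CellTiter-Glo luminescence.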
# HT1080 IDH1KD tx – qHTS for induction of synthetic lethality in tumor cells producing 2HG: qHTS for the HT-1080-IDH1KD cell line. AID 686971, 2013. 360,000 compounds, 2% hits. Potency, µM (top dose mostly 46.1 µM), without a hit: at the highest dose activity, negative = toxicity, most hits filed as cytotoxic. HT-1080 IDH1 knockdown viability, ATP luminescence, 48 h;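 note: potency is the fitted concentration of half-maximal effect; 0% = DMSO wells and -100% = cell-free medium wells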
#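 In this qHTS, HT-1080 cells depleted of IDH1 are exposed for 48 h at 37 °C to compound titrations. Toxicity is scored from CellTiter-Glo luminescence, with DMSO as full viability and medium alone as none.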
# ELG1 repair inh – qHTS screen for small molecules that inhibit ELG1-dependent DNA repair in human embryonic kidney (HEK293T) cells expressing luciferase-tagged ELG1; HEK293T ELG1-luciferase reporter, luminescence, 16 h; DNA damage induced by 5-fluorouridine; AID 504467, 2011; 330,000 compounds, 2.3% hits; Potency, µM (titrated, usually from 46.1 µM), without a hit: top-dose activity change, negative = inhibition, usual class: inhibitors; note: potency is the fitted concentration of half-maximal effect; nearly all actives have a fitted effect of over 55% in size
#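 DMSO vehicle served as the neutral condition. Each well held 2,000 cells given 5-fluorouridine plus compound; after 16 hr at 37 °C/5% CO2, ONE-Glo was added and luciferase measured 30 min later.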
# An asterisk follows results filed as active; ? = inconclusive; nt = no result shown; [ ] = another dose, or the depositor's remark. A selection: hits, their analogues and other compounds. The true share with any hit is near 19%. Unless noted, calls come from the whole dose curve; as a rule, active = well fitted curve in the direction sought with a large enough effect; inconclusive = small, poorly fitted or top-dose-only effect, or another doubt; inactive = no such curve, though single readings can be large; an effect the other way counts as inactive or inconclusive. Unless noted, % is set by controls: 0 for no effect and ±100 for the full control effect.
SMILES,IL-1B inflam inh,HT1080NT lethal,TDP1 cell CPT,TDP1 cell noCPT,HT1080 IDH1KD tx,ELG1 repair inh
CC(C)(CO)Nc1nc(N2CCCC2)nc(N2CCCC2)n1,14.5,-2.6%,?,20.6µM*,10.9%,-7.1%
COc1ccccc1Cn1nnc2c(=O)[nH]c(C3CCN(C(=O)c4ccc(C)cc4)CC3)nc21,-3.5,-0.3%,-23.2%,-12.7%,-15.0%,23.1µM*
CCOC(=O)[C@]12CCC=C1N(Cc1ccco1)C(=O)[C@H](CC(=O)NCCCCc1ccccc1)C2,-17.2,-20.9%,?,?,-14.3%,nt
O=S(=O)(c1ccc2nc(-c3ccccc3)[nH]c2c1)N1CCN(c2cccc(Cl)c2)CC1,24.2,?,1.6%,?,-23.0%,?
COc1cc(OC)c(S(=O)(=O)NC(C)C)cc1C(=O)O,3.8,5.6%,-11.5%,6.5%,6.2%,2.8%
COc1ccc(CN(C)CC(O)COC(c2ccc(OC)cc2)c2ccc(OC)cc2)cc1 (stereo not drawn),?,20.6µM*,?,23.1µM*,?,-12.5%
O=C(NCCCc1nc2ccccc2[nH]1)c1cccs1,9.3,14.1%,-6.3%,11.7%,3.2%,18.6%
CC(C)C(NS(=O)(=O)c1cccc2nsnc12)C(=O)Nc1nccs1 (stereo not drawn),27.0,3.9%,-3.6%,6.6%,-6.9%,23.2%
CCN(CC)C(=O)c1cccc(-c2csc(C(C)(O)c3cccc(OC)c3)n2)c1 (stereo not drawn),-15.0,-4.5%,18.4µM*,23.1µM*,?,nt
COc1ccccc1CNc1ncncc1-c1ccc(C(=O)N(C)C)cc1,nt,nt,-5.2%,25.0%,nt,nt
COc1ccccc1C1SCCN1S(=O)(=O)c1cccc(C(F)(F)F)c1 (stereo not drawn),?,-3.8%,-4.5%,15.8µM*,-23.2%,-2.4%
O=C(O)c1ccccc1-c1ccccc1C(=O)Nc1ccc2c(c1)oc(=O)c1ccccc12,?,?,?,13µM*,-7.5%,nt
COc1ccc(NS(=O)(=O)c2cc([N+](=O)[O-])ccc2N/N=C\c2c(C)[nH]c3ccccc23)cc1,-1.2,-2.9%,16.4µM*,?,-3.6%,-3.6%
O=C(Nc1cccc(F)c1)N1CC[C@@]2(CCCN(C(=O)c3csnn3)C2)C1,nt,nt,13.0%,-8.5%,nt,nt
CC(=O)Oc1ccc(-c2cccc(C(=O)OCC(=O)N(C)c3ccccc3)c2)cc1,0.0,2.5%,?,23.1µM*,11.2%,-28.7%
CN(C)c1nc(OCCNC(=O)COc2ccccc2Cl)nc(N(C)C)n1,12.5,23.4%,?,10.3µM*,14.6%,?
COc1cccc(NC(=O)Cn2c(=O)n(C)c(=O)c3sc4c(c32)COC(C)(C)C4)c1,40.4,-3.5%,1.7%,3.1%,-3.0%,-23.3%
CCCn1c(SCC(=O)N2CCCC2=O)nc2ccccc2c1=O,-3.6,-2.3%,-12.6%,-2.0%,-5.6%,-3.5%
COCCNC(=O)c1ccccc1N(Cc1ccccc1)S(=O)(=O)c1ccc(C)cc1,7.3,-16.3%,-16.0%,-18.2%,-10.4%,?
Cc1c(C(=O)/C=C/N(C)C)nnn1-c1ccc(Cl)cc1C#N,nt,18.4%,-2.6%,-17.8%,19.3%,4.4%
O=C(CCCCn1c(=S)[nH]c2ccsc2c1=O)NCc1ccc2c(c1)OCO2,-3.2,-18.2%,?,18.4µM*,?,-7.5%
CC(C)NC(=O)COC(=O)CNC(=O)C1CCCCC1,nt,nt,-4.3%,-6.6%,nt,nt
O=C(NCCN1CCOCC1)c1cnn(-c2nccc(-c3ccccc3F)n2)c1C1CC1,nt,nt,6.9%[9.04 µM],-9.8%,nt,nt
CC[n+]1c(/C=C2\C=C(C)CC(C)(C)C2)sc2ccccc21,-59.9*,?,0.651µM*,2.31µM*,?,9.0%
CC1=NN(C(=O)c2ccc(Cn3nc(C)c([N+](=O)[O-])c3C)cc2)C(O)(C(F)(F)F)C1 (stereo not drawn),6.3,4.47µM*,?,-20.2%,1.78µM*,-15.9%
SMILES,IL-1B inflam inh,HT1080NT lethal,TDP1 cell CPT,TDP1 cell noCPT,HT1080 IDH1KD tx,ELG1 repair inh
COc1cccc(C(=O)Nc2ccccc2NC(=O)c2cccc(OC)c2)c1,-11.9,-9.0%,-9.5%,?,-1.9%,?
Clc1ccc(-c2noc(CSc3nnc(-c4ccncc4)n3-c3ccccc3)n2)cc1,-56.2*,?,?,?,?,16.4µM*
COc1ccc(C(=O)NCc2cn3ccc(C)cc3n2)cc1,nt,nt,-3.9%,-3.9%,nt,nt
CO[C@H]1CN(C)C(=O)c2ccc(NC(=O)C3CCC3)cc2OC[C@H](C)N(Cc2ccccn2)C[C@@H]1C,31.5,18.2%,11.3%,-17.9%,20.5%,nt
COc1ccc(Cl)cc1NC(=O)CN(C)CC(=O)Nc1c(C)n(C)n(-c2ccccc2)c1=O,-23.0,2.9%[9.24 µM],?,?,-25.9%,18.3µM*
COCCCNc1nc2nonc2nc1NCCSC,0.0,0.9%,8.3%,1.4%,12.0%,23.1µM*
FC(F)(F)c1nnc2c(Sc3ccccc3)nc3ccc(Cl)cc3n12,-69.5*,9.2µM*,0.651µM*,0.581µM*,-12.4%,-10.8%
C/C(=N\NC(=S)NCc1ccccc1)c1ccc(C#N)cc1,0.0,3.3%,-10.4%,6.6%,-2.0%,-0.3%
Cc1[nH]n(-c2ccccc2)c(=O)c1/C=N/NC(=O)C(C)C,7.0,-7.8%,14.6µM*,?,-24.2%,-13.7%
Cc1ccc(NC(=O)c2nc[nH]c2C(=O)N[C@H](C)c2ccccc2)cc1,?,-19.6%,23.1µM*,?,-17.8%,-19.3%
COC(=O)c1ccc(NC(=O)C(C)N2Cc3ccccc3C2=O)cc1 (stereo not drawn),nt,nt,-2.6%,-24.7%,nt,nt

# Source: PubChem BioAssay (National Center for Advancing Translational Sciences (NCATS))
